GDH-TPI counter = counter-screen for M. tuberculosis FBA inhibitors: GDH-TPI coupled enzymes; GDH-TPI coupled enzyme counterscreen, NADH absorbance; inhibition, % at 4.8 µM; 1.2% of 360,000 active; AID 588335; in the data active = inhibition above about 30%;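 also: 0% = DMSO wells and 100% = wells lacking the enzyme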
Yp Topo-I inh = blocks Yersinia pestis topoisomerase I activity; 0.064% of 360,000 active; Y. pestis Topo-I cleavage product accumulation, plate reader; activity, % at 10 µM; AID 504884; in the data active = activity above about 50%, passing the limit was not always enough; inconclusive = no clear call, values can overlap the other calls
PrP UTR inh = suppresses PrP 5' UTR mRNA reporter expression. 0.35% of 340,000 active. cell-based PrP 5' UTR mRNA reporter, plate reader. inhibition, % (concentration not given with the values); in the data active = inhibition above about 52%; also: 0 = median of the neutral control wells
Mtb hypoxia rep = reduces hypoxia-regulated biosensor signal in M. tuberculosis; M. tuberculosis hypoxia-regulated fluorescent reporter, fluorescence; fluorescence inhibition, % (no concentration beside the values); 0.1% of 300,000 active; in the data active = fluorescence inhibition mostly above about 23%, no sharp cut-off; inactive = mostly below about 17%
PrPC surface inh = inhibitors of human cell surface prion protein PrPC | P04156 | TR-FRET read-out | inhibition, % at 13.8 µM | 0.43% of 370,000 active | AID 720596; in the data active = inhibition above about 24%; also: 0% = median of the test wells and 100% = reference compound wells
FBA Mtb inh = Mtb fructose-bisphosphate aldolase inhibition | P9WQA3 | inhibition, % at 1 µM | 2.3% of 360,000 active | purified M. tuberculosis FBA, fluorescence read-out; in the data active = inhibition above about 27%;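 also: 0% = vehicle and 100% = reference inhibitor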
Target sequence (P9WQA3 whole entry, looked up): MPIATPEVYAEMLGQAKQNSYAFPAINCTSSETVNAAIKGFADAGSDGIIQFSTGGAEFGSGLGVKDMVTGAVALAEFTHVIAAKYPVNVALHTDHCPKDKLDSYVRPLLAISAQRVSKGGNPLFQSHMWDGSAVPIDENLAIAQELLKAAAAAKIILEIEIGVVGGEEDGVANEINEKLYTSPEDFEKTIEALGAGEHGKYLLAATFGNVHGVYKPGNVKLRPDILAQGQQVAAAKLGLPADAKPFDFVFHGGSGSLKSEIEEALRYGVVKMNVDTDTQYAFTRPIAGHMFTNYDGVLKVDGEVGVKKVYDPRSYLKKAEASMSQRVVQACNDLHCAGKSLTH
PrP UTR cherry = prion 5' UTR mRNA inhibition, cherry-pick retest | shares compounds with PrP UTR inh | cell-based prion protein 5' UTR reporter, plate reader | inhibition, % at 2.5 µM | 48% of 1,100 active | AID 504592; in the data active = inhibition above about 54%; inconclusive = no clear call, values can overlap the other calls
* = called active by the depositor; ? = inconclusive; / = no result shown. In the library only some 3.8% were active in any assay of this set; here they are far more common.

SMILES	GDH-TPI counter	Yp Topo-I inh	PrP UTR inh	Mtb hypoxia rep	PrPC surface inh	FBA Mtb inh	PrP UTR cherry
CC(C)OC(=O)c1cc(C(=O)c2cc(Br)ccc2O)coc1=N	8	-1	63*	6	-2	3	-15
O=[N+]([O-])c1ccc(NN=C2CCCCC2c2ccccn2)c([N+](=O)[O-])c1 (stereo unspecified)	/	/	/	-1	/	/	/
Cc1c(Cc2ccccc2)sc(/N=C/c2ccc3ccccc3c2)c1C(N)=O	4	-9	60*	/	/	4	95*
CCNC(=O)CC1C(=O)N(CC)C(=S)N1NC(=O)c1cccnc1 (stereo unspecified)	-10	11	80*	12	-1	-3	-8
N#Cc1ccc(C(=O)Nc2cc(S(=O)(=O)N3CCOCC3)ccc2N2CCOCC2)cc1	-7	-1	/	/	4	1	/
O=C(NCc1ccccc1)C(NC(=O)c1ccccc1)=C(Sc1ccccn1)c1ccccc1	/	/	/	16	/	/	/
COc1ccccc1C#Cc1ccc2c(=O)c3ccccc3n(C)c2c1	3	9	-6	12	-2	5	/
CCCCOCC(O)CCc1n[nH]c(=S)n1-c1ccccc1 (stereo unspecified)	-4	3	80*	17	0	0	5
O=S1(=O)CCOCC(CC2CCCCC2)N1Cc1ccccc1F (stereo unspecified)	/	/	/	1	/	/	/
CCOC(=O)CNC(=O)CSc1nc(Cc2cccs2)nc2ccccc12	27	-14	-12	-8	-3	1	/
Cc1cc(C(=O)COC(=O)c2ccccc2O)c(C)n1CC1CCCO1 (stereo unspecified)	11	23	89*	3	8	-1	90*
N[C@@H](Cc1ccccc1)C(=O)N1C[C@H]2C[C@@H](C1)c1cccc(=O)n1C2	4	4	67*	/	16	3	-12
Cc1cc(=O)oc2cc(OCC(=O)NCc3ccncc3)ccc12	-3	2	/	10	-8	18	/
NC(Cc1ccc(O)cc1)c1cn([C@@H](CCC(=O)O)C(=O)N2CCNCC2)nn1 (stereo partly specified)	10	4	64*	/	1	4	-2
CN(C(=O)c1ccccc1C(=O)OCC(=O)NCc1cccs1)C1CCCCC1	-1	-4	55*	-7	9	2	-15
CCCC(CNC)NCC(Cc1ccccc1)NCCCCc1ccccc1 (stereo unspecified)	/	/	/	14	/	/	/
O=C(COC(=O)c1ccc[nH]c1=O)Nc1ccc(N2CCCCC2)cc1	-8	-1	62*	8	6	1	?
Cc1ccc(CNC(=O)C2CCN(c3nnc(N4CCCC4=O)s3)CC2)cc1	-2	-8	69*	-2	7	6	-4
Cc1cc(C(=O)COC(=O)c2ccccc2O)c(C)n1Cc1cccs1	4	-5	91*	-4	2	1	80*
CC(=O)c1sc(NN=Cc2cccc(O)c2)nc1C	/	/	/	-2	/	/	/
CC1CCCN(c2ncnc3c2cnn3-c2ccc(Cl)cc2)C1 (stereo unspecified)	-17	1	88*	0	-3	3	84*
CCN(CC)c1ccc(C2NC(=O)c3ccccc3N2)cc1 (stereo unspecified)	29	11	60*	/	-4	23	-7
COC(=O)c1ccc2[nH]c3cccc(C(=Cc4ccccc4)c4ccccc4)c3c2c1	/	/	/	12	/	/	/
COc1cc2cc(C#N)c(SCC(=O)N3CCOCC3)nc2cc1OC	12	-7	72*	4	-4	6	-29
C/C(C=NNC(=O)c1cccs1)=C\c1ccccc1	/	/	/	-1	/	/	/
SMILES	GDH-TPI counter	Yp Topo-I inh	PrP UTR inh	Mtb hypoxia rep	PrPC surface inh	FBA Mtb inh	PrP UTR cherry
NC(=NOC(=O)c1cccc(F)c1)c1cccc([N+](=O)[O-])c1	/	/	/	0	/	/	/
Cc1nn(-c2ccccc2)c(C)c1/C=N/NC(=O)c1cc(-c2ccccc2)n[nH]1	5	-1	66*	/	16	1	80*
Cc1nc2ccccc2c(=O)n1/N=C/c1c(O)ccc2oc3c(c12)CCCC3	7	8	61*	/	-4	1	-2
Cc1c(C)c2ccc(OCC(=O)Nc3ccccn3)c(C)c2oc1=O	1	6	93*	/	-3	8	94*
COc1ccc(-n2c(C)c(C(C)=O)c(C(C)=O)c2C)cc1	6	-2	4	4	4	2	/
CC1(C)OC(=O)N(c2ccccc2)C12C=Cc1c(ccc3ccccc13)O2 (stereo unspecified)	0	36	-6	/	6	-1	/
COc1cccc(CNC(=O)COC(=O)c2cc([N+](=O)[O-])ccc2N2CCCC2)c1	15	31	84*	8	-13	-7	1
CC(=O)OC1CC2(O)C3CCC4CC(O)CCC4(C)C3CCC2(C)C1C1=CC(=O)OC1 (stereo unspecified)	1	0	86*	/	3	-2	80*
O=C(COC(=O)c1cc([N+](=O)[O-])ccc1N1CCOCC1)NCc1ccccc1	19	-10	/	/	-19	2	/
CCN(CC)S(=O)(=O)c1ccc(N2CCCC2)c(NC(=O)CN2C(=O)NC3(CCCC3)C2=O)c1	1	9	77*	-8	-5	-1	14
Cc1nn(CCCC(=O)Nc2cccnc2Cl)c(C)c1[N+](=O)[O-]	-13	1	52*	-4	-5	4	-10
Cc1c(C=NNC(=O)COc2ccccc2[N+](=O)[O-])c2ccccc2n1C	/	/	/	9	/	/	/
Cc1ccc(-n2nnc(-c3nccs3)n2)cc1	-14	13	77*	4	0	4	62*
CC(Oc1ccccc1)C(=O)N1CCN(c2ccc(N3CCCCCC3)nn2)CC1 (stereo unspecified)	10	2	-33	11	-11	16	/
CCOC(=O)C1C2COc3ccc(Br)cc3C2N2C(=O)N(c3ccc(OC)cc3)C(=O)[C@@]12C (stereo partly specified)	/	/	/	0	/	/	/
COCCCNC(=O)c1c(NC(=O)c2ccccc2Cl)n(Cc2ccccc2)c2nc3ccccc3nc12	12	17	-11	17	2	9	/
O=C(/C=C/Nc1ccccc1Br)c1ccccn1	16	4	89*	/	-17	-4	83*
Cc1c(N=C2NN=C(c3ccc(Cl)cc3)CS2)c(=O)n(-c2ccccc2)n1C	5	3	-6	-1	-2	5	/
CCOC1OC(C(=O)O)=CC(c2ccc(Br)cc2)C1CCCO (stereo unspecified)	/	/	/	11	/	/	/
CCCOc1ccc(C=NNC(=O)CN2CCCCC2)cc1OCC	/	/	/	1	/	/	/
Cc1ccccc1N1C(=O)CC2(CCCC2)CC1=O	-1	6	82*	14	-6	0	-7
NC(=O)C1=CC(c2csc3ccccc23)CC(OCCCCO)O1 (stereo unspecified)	/	/	/	11	/	/	/
Cc1cc[n+](-c2[nH]c(=O)sc2/C=N/N=C(\[O-])c2ccccc2)cc1C	11	2	-21	/	-12	-5	/
O=C(CCCc1ccccc1)c1ccc2c(c1)OCCO2	-2	-2	83*	1	-2	1	89*
CC(C)(C)c1ccc(C(=O)N2CCCCCC2=O)cc1	1	15	59*	/	1	0	?
